Screens deposited in PubChem by several laboratories.
In the library only some 3.8% were active in any assay of this set; here they are far more common.
Gli-Sufu antag – antagonists of Gli-Sufu signaling | Sufu-KO-LIGHT fibroblasts, Gli luciferase reporter luminescence | inhibition, % at 5 µM | actives 0.74% (n = 340,000) | AID 588413;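 active = inhibition above about 55%, limit read from the data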;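 also: 0% = DMSO-treated cells and 100% = wells with medium but no cells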
697 NFkB inh – lowers PMA/ionomycin-induced NF-kB signal in 697 B cells; inhibition, % at 4 µM; 697 B-cell NF-kB luciferase reporter, 16 h; actives 0.33% (n = 330,000); in the data active = inhibition above about 35%
Shn3 inh set2 – inhibitors of Schnurri-3 3'UTR reporter in osteoblasts; Clone20 osteoblast Shn3 3'UTR firefly luciferase, 24 h; inhibition, % at 12.5 µM; actives 0.52% (n = 360,000); AID 588674;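 active = mean inhibition of at least 75% with every replicate also reaching 75%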;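 also: 0% = median of neutral control wells and 100% = pilot-screen positive control compound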
Mdm2 MdmX PPI – disrupts the human Mdm2-MdmX interaction | O15151+Q00987 | SaOS-2 split-luciferase Mdm2/MdmX complementation, luminescence | actives 3% (n = 330,000) | inhibition, % at 8 µM | AID 485346;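 active = inhibition of at least 50% at 8 µM in the primary screen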
Target sequence (O15151 whole entry, looked up): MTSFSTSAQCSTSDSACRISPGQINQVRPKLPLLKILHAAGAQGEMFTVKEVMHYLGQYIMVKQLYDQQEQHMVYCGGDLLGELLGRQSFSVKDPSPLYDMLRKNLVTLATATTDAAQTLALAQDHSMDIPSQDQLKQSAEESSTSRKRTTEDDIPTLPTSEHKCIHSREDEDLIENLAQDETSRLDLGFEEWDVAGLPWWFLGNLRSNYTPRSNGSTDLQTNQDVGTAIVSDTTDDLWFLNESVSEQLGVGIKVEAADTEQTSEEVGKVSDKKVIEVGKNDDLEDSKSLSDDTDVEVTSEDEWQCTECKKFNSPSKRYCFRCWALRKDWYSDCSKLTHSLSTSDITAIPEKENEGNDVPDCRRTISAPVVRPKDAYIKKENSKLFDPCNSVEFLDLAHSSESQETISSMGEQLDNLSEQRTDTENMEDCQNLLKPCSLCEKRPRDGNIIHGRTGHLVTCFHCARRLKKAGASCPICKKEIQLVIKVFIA
Target sequence (Q00987 whole entry, looked up): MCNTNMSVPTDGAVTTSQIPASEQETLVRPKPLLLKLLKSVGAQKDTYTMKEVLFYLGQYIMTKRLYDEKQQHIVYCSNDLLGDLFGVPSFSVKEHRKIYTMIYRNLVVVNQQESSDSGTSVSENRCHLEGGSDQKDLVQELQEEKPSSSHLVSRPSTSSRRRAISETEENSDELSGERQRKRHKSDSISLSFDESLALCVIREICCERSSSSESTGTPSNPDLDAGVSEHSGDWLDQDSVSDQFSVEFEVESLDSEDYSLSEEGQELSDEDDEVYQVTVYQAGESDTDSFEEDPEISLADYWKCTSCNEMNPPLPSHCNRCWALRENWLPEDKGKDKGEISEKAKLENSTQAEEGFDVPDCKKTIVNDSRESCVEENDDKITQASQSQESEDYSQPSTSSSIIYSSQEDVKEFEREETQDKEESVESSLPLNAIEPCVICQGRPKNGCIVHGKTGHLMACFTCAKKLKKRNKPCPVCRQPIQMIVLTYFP
Jurkat NFkB inh – lowers PMA/ionomycin-induced NF-kB signal in Jurkat cells; PMA/ionomycin-induced NF-kB luciferase reporter, luminescence; inhibition, % at 4 µM; actives 0.53% (n = 330,000); AID 435003; in the data active = inhibition above about 50%
Mdm2 MdmX conf – human Mdm2/MdmX binding inhibition, confirmed | AID 489028 | luminescent assay | actives 55% (n = 10,000) | shares compounds with Mdm2 MdmX PPI | inhibition, % at 8 µM; in the data active = inhibition above about 40%
Full FLuc ctr – inhibits full-length luciferase, flagging false Mdm2/MdmX hits | actives 77% (n = 6,200) | inhibition, % at 8 µM | shares compounds with Mdm2 MdmX PPI | SaOS-2 full-length luciferase counterscreen, luminescence | AID 504607;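 active = mean inhibition at 8 µM reaching about 37%, which flags the compound as non-specific, limit read from the data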;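 also: p53-null SaOS-2 cells with luciferase driven by a doxycycline-inducible promoter; compound on cells about two nights before reading with doxycycline added after day one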
* = called active by the depositor.

What do the screens show for `Cc1cccc(/C=N/NC(=O)c2cc(C3CC3)nc3ccccc23)n1`?
Gli-Sufu antag: -1; 697 NFkB inh: 11; Shn3 inh set2: 18; Mdm2 MdmX PPI: 8; Jurkat NFkB inh: 11

How did COC(=O)c1ccc(/C=C2\SC(=S)N(CCCC(=O)N3CCOCC3)C2=O)cc1 do in these assays?
Gli-Sufu antag: 7; Shn3 inh set2: -9

How did O=C(CCl)N1N=C(c2ccco2)CC1c1ccco1 (centres undefined) do in these assays?
697 NFkB inh: 12; Shn3 inh set2: -17; Mdm2 MdmX PPI: 97*; Jurkat NFkB inh: 8; Mdm2 MdmX conf: 49*; Full FLuc ctr: 31

Results for COc1cccc(C(=O)/C=C/c2ccc(OCC#N)c(OC)c2)c1 ?
Gli-Sufu antag: 6; 697 NFkB inh: -13; Shn3 inh set2: 3; Mdm2 MdmX PPI: 96*; Jurkat NFkB inh: 9; Mdm2 MdmX conf: 43*; Full FLuc ctr: 42*

Results for CCn1c(=O)n(CC)c2cc(N3CCCC3)c(NC(=O)c3ccccc3OC)cc21 ?
Gli-Sufu antag: 20; 697 NFkB inh: -16; Shn3 inh set2: -16; Mdm2 MdmX PPI: 31; Jurkat NFkB inh: -2

How did O=C(c1ccccc1F)n1c2c(c3ccccc31)CCCC2 do in these assays?
Gli-Sufu antag: 3; 697 NFkB inh: -1; Shn3 inh set2: -32; Mdm2 MdmX PPI: 56*; Jurkat NFkB inh: 10; Mdm2 MdmX conf: 44*; Full FLuc ctr: 56*

Results for Cc1nn(C)c(C)c1S(=O)(=O)N(CC(=O)N1CCc2ccccc21)c1ccc(C(C)C)cc1 ?
Gli-Sufu antag: 5; 697 NFkB inh: 13; Shn3 inh set2: 19; Mdm2 MdmX PPI: 63*; Jurkat NFkB inh: 12; Mdm2 MdmX conf: 24

Results for CC[C@@H]1CC=C[C@H]2[C@H]1C(=O)N(Cc1ccccc1)[C@H]2c1ccoc1 ?
Gli-Sufu antag: 0; 697 NFkB inh: -144; Shn3 inh set2: 14; Mdm2 MdmX PPI: 69*; Jurkat NFkB inh: 17; Mdm2 MdmX conf: 9

How did COc1ccc(C2CC(=O)N(C)c3ccccc3S2)cc1OC (centres undefined) do in these assays?
Gli-Sufu antag: -50; 697 NFkB inh: 1; Shn3 inh set2: -53; Mdm2 MdmX PPI: 53*; Jurkat NFkB inh: 0; Mdm2 MdmX conf: 34

How did CN(C)CCCN(C(=O)COc1ccccc1)c1nc2cc3c(cc2s1)OCCO3 do in these assays?
Gli-Sufu antag: 19; 697 NFkB inh: 4; Shn3 inh set2: -3; Mdm2 MdmX PPI: 23; Jurkat NFkB inh: -72

Results for C=CCOc1cccc(C(=O)/C=C2/C(=O)Nc3ccccc32)c1 ?
Gli-Sufu antag: 0; 697 NFkB inh: 34; Shn3 inh set2: 74; Mdm2 MdmX PPI: 86*; Jurkat NFkB inh: 24; Mdm2 MdmX conf: 25

What do the screens show for `CC(C)COC(=O)c1cccc2c1-c1ccccc1/C2=N\O`?
Gli-Sufu antag: 11; 697 NFkB inh: -28; Shn3 inh set2: -4; Mdm2 MdmX PPI: 44; Jurkat NFkB inh: 2

What do the screens show for `Cc1ccc(-n2nc3c([n+]2[O-])CCc2c-3no[n+]2[O-])cc1`?
Gli-Sufu antag: 1; 697 NFkB inh: -20; Shn3 inh set2: 90*; Mdm2 MdmX PPI: 53*; Jurkat NFkB inh: 42; Mdm2 MdmX conf: 11

What do the screens show for `CCOc1ccc2[nH]c(=O)c(CN(CCN3CCCC3)C(=S)Nc3ccccc3OCC)cc2c1`?
Gli-Sufu antag: 26; 697 NFkB inh: -4; Shn3 inh set2: -10; Mdm2 MdmX PPI: 100*; Jurkat NFkB inh: 4; Mdm2 MdmX conf: 17

What do the screens show for `O=C(COC(=O)CCN1C(=O)/C(=C\C=C\c2ccccc2)SC1=S)Nc1ccc(Br)cc1`?
Gli-Sufu antag: 28; 697 NFkB inh: 20; Shn3 inh set2: 9; Mdm2 MdmX PPI: 26; Jurkat NFkB inh: -23

What do the screens show for `CCC(=O)c1ccc2c(c1)OCCO2`?
Gli-Sufu antag: -6; 697 NFkB inh: -21; Shn3 inh set2: -14; Mdm2 MdmX PPI: -11; Jurkat NFkB inh: -23

What do the screens show for `C#CCOCCOCCOCCNc1nc(N2CCN(C(=O)CCCCCCCCCCNC(=O)[C@H](CCC(=O)O)n3cc(CCCCCN)nn3)CC2)nc(N2CCN(C(=O)CCCCCCCCCCNC(=O)[C@@H]([C@H](C)O)n3cc(C)nn3)CC2)n1`?
Gli-Sufu antag: -3; 697 NFkB inh: -3; Shn3 inh set2: 14; Mdm2 MdmX PPI: 22; Jurkat NFkB inh: -19

What do the screens show for `O=C(c1ccc(Cl)cc1Cl)N1CCc2ccccc21`?
Gli-Sufu antag: 16; 697 NFkB inh: -1; Shn3 inh set2: -12; Mdm2 MdmX PPI: 20; Jurkat NFkB inh: 8

Results for Cc1cccc(NC(=O)Nc2cccc(C#N)c2)n1 ?
Gli-Sufu antag: -81; 697 NFkB inh: -59; Shn3 inh set2: -89; Mdm2 MdmX PPI: 12; Jurkat NFkB inh: -25

How did CC(=O)Oc1ccccc1C(=O)N(C1CCCCC1)C1CCCCC1 do in these assays?
Gli-Sufu antag: 1; 697 NFkB inh: 16; Shn3 inh set2: 38; Mdm2 MdmX PPI: 12; Jurkat NFkB inh: -7

What do the screens show for `CCOC(=O)c1nnc(-c2ccccc2)nc1Sc1c(Cl)cccc1Cl`?
Gli-Sufu antag: 0; 697 NFkB inh: -6; Shn3 inh set2: -9; Mdm2 MdmX PPI: 34; Jurkat NFkB inh: -7

How did CCCS(=O)(=O)NC(=O)C1(C)CCCN(C(=O)Cc2ccc3ccccc3c2)C1 (centres undefined) do in these assays?
Shn3 inh set2: 3

What do the screens show for `O=C1CN(CN2CCCCC2)C(=O)CN1CN1CCCCC1`?
Shn3 inh set2: -6

How did c1csc(CNc2ncnc3ccc(-c4ccc5c(c4)OCO5)cc23)c1 do in these assays?
Gli-Sufu antag: -23; 697 NFkB inh: -12; Shn3 inh set2: 18; Mdm2 MdmX PPI: 12; Jurkat NFkB inh: -18

How did CCOC(=O)c1c(NC(C)=O)sc2c(OCC(O)CNC(C)(C)C)c(Br)ccc12 (centres undefined) do in these assays?
Gli-Sufu antag: 22; 697 NFkB inh: -12; Shn3 inh set2: -21; Mdm2 MdmX PPI: 100*; Jurkat NFkB inh: 6; Mdm2 MdmX conf: 100*; Full FLuc ctr: 54*

Results for CC(C)(C)n1nnnc1C(c1ccccn1)N(Cc1ccccc1)Cc1ccc(Cl)cc1 (centres undefined) ?
Gli-Sufu antag: 17; 697 NFkB inh: -16; Shn3 inh set2: 26; Mdm2 MdmX PPI: 60*; Jurkat NFkB inh: -16; Mdm2 MdmX conf: 8

What do the screens show for `O=C(Oc1c(Cl)cc(Cl)c2cccnc12)c1cccs1`?
Gli-Sufu antag: -1; 697 NFkB inh: -10; Shn3 inh set2: 18; Mdm2 MdmX PPI: 76*; Jurkat NFkB inh: 5; Mdm2 MdmX conf: 57*; Full FLuc ctr: 32
